According to PubChem BioAssay:
“And” between values parts separate entries of the source, which are not always exact repeats. Equal values may be shown once.

Assay: sensitizers of A549 cells to miR-34 induction, primary screen, imaging, A549 dox-inducible miR-34, nuclei and caspase counts (AID 1347080); also: test concentration not given here
Details: A549 miR-34 inducible, Hoechst nuclei count, 48 h; measured here: total cells with miR-34 induction; stronger effect = lower value

| Structure (SMILES) | cell count |
| --- | --- |
| CCCCCCCCCCCCC/C=C/[C@@H](O)[C@H](CO)NCCCCCCCC | 5120 and 5820 |
| COc1ccc(C2=NC(c3ccc(Cl)cc3)C(c3ccc(Cl)cc3)N2C(=O)N2CCNC(=O)C2)c(OC(C)C)c1 (stereo not given) | 2920 and 2710 and 7580 |
| CC(C)=CCC/C(C)=C/CC/C(C)=C/CSCC(=O)O | 5900 |
| CCC(CO)Nc1nc(NCc2ccccc2)c2ncn(C(C)C)c2n1 (stereo not given) | 1560 and 4690 |
| CC/C=C\C/C=C\C/C=C\C/C=C\C/C=C\C/C=C\CCC(=O)O | 5660 and 5960 |
| CCc1cncnc1N1CCN(Cc2nc3ccc(C(F)(F)F)cc3[nH]2)CC1 | 6670 and 5920 |
| CC/C=C\C/C=C\C/C=C\CCCCCCCC(=O)O | 6070 and 5710 |
| NC(N)=NCc1cccc(I)c1 | 8720 and 5880 |
| CCCCCCCCCCCCC/C=C/[C@@H](O)[C@@H](N)CO | 6200 and 6060 |
| CC/C=C\C/C=C\C/C=C\CCCCCCCCCC(=O)O | 5750 and 5880 |
| O=C(O)CCC/C=C\CC1C2CCC(O2)C1CNNC(=O)Nc1ccccc1 (stereo not given) | 5700 and 5510 |
| O=C(O)CNC(=O)C(CS)Cc1ccccc1 (stereo not given) | 9910 and 8670 and 5950 |
| CCCCC/C=C\C/C=C\C/C=C\C/C=C\CCCC(=O)OC(CO)CO | 6380 and 5230 |
| CCCCC/C=C/C=C1/C(=O)C=C[C@@H]1C/C=C\CCCC(=O)O | 5600 and 6330 and 6250 |
| CCCCCCCCCCCCC/C=C/[C@@H](O)[C@H](CO)N(C)C | 5480 |
| CC(C)(C)[C@]1(O)CCN2C[C@H]3c4ccccc4CCc4cccc(c43)[C@@H]2C1 | 6310 and 6160 and 8940 |
| CCCCC[C@H](O)/C=C/C1=C(CCCCCCC(=O)O)C(=O)CC1 | 6120 and 6210 |
| C#CCCCCCCCCCCCCCCCC(=O)O | 5840 and 5920 |
| CCCCC[C@H](O)/C=C/C1=C(C/C=C\CCCC(=O)O)C(=O)CC1 | 6100 and 5600 |
| COc1ccc(C(=O)NCc2cccnc2)cc1C(=O)NCc1cccnc1 | 10400 and 9270 |

| Structure (SMILES) | cell count |
| --- | --- |
| COc1ccc(-c2ccc(N)[n+](CCCC(=O)O)n2)cc1 | 9690 and 9480 |
| Nc1ccc2ncnc(NCCc3ccc(Oc4ccccc4)cc3)c2c1 | 2180 and 3030 and 5480 |
| COc1ccccc1N1CCN(CCCCNC(=O)c2ccc3ccccc3c2)CC1 | 7170 and 7370 |
| CCCCCCCC/C=C\CCCCCCCC(=O)OC[C@H](CO)OC(C)=O | 6120 and 5660 |
| CCCCC/C=C\C/C=C\CCCCCCCC(=O)O | 6220 and 5980 |
| COC(=O)C1=C(C)NC(C)=C(C(=O)OC2CCCN(Cc3ccccc3)C2)C1c1cccc([N+](=O)[O-])c1 (stereo not given) | 3920 and 6890 |
| CCCCCCCCCCCCC/C=C/[C@@H](O)[C@H](CO)NC(=O)CCCCCCC | 5260 and 5480 |
| CCCCC[C@H](O)/C=C/[C@H]1C=CC(=O)[C@@H]1CCCCCCC(=O)O | 5980 and 4550 |
| CCCCCC#CCC#CCC#CCC#CCCCC(=O)O | 5420 and 5670 |
| CO[C@H]1C[C@@H]2CC[C@@H](C)[C@@](O)(O2)C(=O)C(=O)N2CCCC[C@H]2C(=O)O[C@H]([C@H](C)C[C@@H]2CC[C@@H](O)[C@H](OC)C2)CC(=O)[C@H](C)/C=C(\C)[C@@H](O)[C@@H](OC)C(=O)[C@H](C)C[C@H](C)/C=C/C=C/C=C/1C | 3240 and 7080 |
| CCCCCCCC/C=C\C/C=C\C/C=C\CCCC(=O)O | 6200 and 5590 |
| CC(=O)N[C@@H](CSC/C=C(\C)CC/C=C(\C)CCC=C(C)C)C(=O)O | 5730 and 5900 |
| CC/C=C\C/C=C\C/C=C\C/C=C\C/C=C\CCCCCC(=O)O | 5080 and 5820 |
| CC(=O)N[C@@H](CSC/C=C(\C)CC/C=C(\C)CC/C=C(\C)CCC=C(C)C)C(=O)O | 6090 and 5570 |
| CCCCCCCCC#CCC#CCC#CCCCC(=O)O | 5490 and 6070 |
| CCCCC[C@H](O)/C=C/[C@H]1C(=O)C[C@H](O)[C@@H]1C/C=C\CCCC(=O)O | 6220 and 5740 |
| CC(C)NC[C@H](O)c1ccc(O)c(O)c1 | 9390 and 11000 and 9560 |
| CCCCC[C@H](O)/C=C/[C@H]1C=CC(=O)[C@@H]1C/C=C\CCCC(=O)O | 5740 and 5500 |
| CCCCC/C=C\C/C=C\C/C=C\C/C=C\CCCCCC(=O)O | 6030 and 5700 |
| CCCCC[C@H](O)/C=C/[C@H]1C(=O)C=C[C@@H]1C/C=C\CCCC(=O)O | 6120 and 6100 |

Same assay, conditions: A549 miR-34 inducible, Hoechst nuclei count, 48 h; measured here: total cells without miR-34 induction

| Structure (SMILES) | cell count |
| --- | --- |
| CCCCCCCCCCCCC/C=C/[C@@H](O)[C@H](CO)NCCCCCCCC | 5540 and 5810 |
| COc1ccc(C2=NC(c3ccc(Cl)cc3)C(c3ccc(Cl)cc3)N2C(=O)N2CCNC(=O)C2)c(OC(C)C)c1 (stereo not given) | 3200 and 2970 and 8230 |
| CC(C)=CCC/C(C)=C/CC/C(C)=C/CSCC(=O)O | 6120 and 6010 |
| CCC(CO)Nc1nc(NCc2ccccc2)c2ncn(C(C)C)c2n1 (stereo not given) | 1150 and 5130 |
| CC/C=C\C/C=C\C/C=C\C/C=C\C/C=C\C/C=C\CCC(=O)O | 5860 and 6070 |
| CCc1cncnc1N1CCN(Cc2nc3ccc(C(F)(F)F)cc3[nH]2)CC1 | 6690 and 6430 |
| CC/C=C\C/C=C\C/C=C\CCCCCCCC(=O)O | 6250 and 5780 |
| NC(N)=NCc1cccc(I)c1 | 7960 |
| CCCCCCCCCCCCC/C=C/[C@@H](O)[C@@H](N)CO | 6290 and 6410 |
| CC/C=C\C/C=C\C/C=C\CCCCCCCCCC(=O)O | 5250 and 5730 |
| O=C(O)CCC/C=C\CC1C2CCC(O2)C1CNNC(=O)Nc1ccccc1 (stereo not given) | 5910 and 6160 |
| O=C(O)CNC(=O)C(CS)Cc1ccccc1 (stereo not given) | 10200 and 10400 and 5920 |
| CCCCC/C=C\C/C=C\C/C=C\C/C=C\CCCC(=O)OC(CO)CO | 6740 and 5180 |
| CCCCC/C=C/C=C1/C(=O)C=C[C@@H]1C/C=C\CCCC(=O)O | 5380 and 7550 and 3960 |
| CCCCCCCCCCCCC/C=C/[C@@H](O)[C@H](CO)N(C)C | 5090 and 5880 |
| CC(C)(C)[C@]1(O)CCN2C[C@H]3c4ccccc4CCc4cccc(c43)[C@@H]2C1 | 5360 and 5740 and 9460 |
| CCCCC[C@H](O)/C=C/C1=C(CCCCCCC(=O)O)C(=O)CC1 | 6270 and 6500 |
| C#CCCCCCCCCCCCCCCCC(=O)O | 5920 and 5580 |
| CCCCC[C@H](O)/C=C/C1=C(C/C=C\CCCC(=O)O)C(=O)CC1 | 6300 and 6320 |
| COc1ccc(C(=O)NCc2cccnc2)cc1C(=O)NCc1cccnc1 | 11100 and 9960 and 10800 |

| Structure (SMILES) | cell count |
| --- | --- |
| COc1ccc(-c2ccc(N)[n+](CCCC(=O)O)n2)cc1 | 10100 and 11100 |
| Nc1ccc2ncnc(NCCc3ccc(Oc4ccccc4)cc3)c2c1 | 2950 and 4280 and 8020 |
| COc1ccccc1N1CCN(CCCCNC(=O)c2ccc3ccccc3c2)CC1 | 6900 and 9000 |
| CCCCCCCC/C=C\CCCCCCCC(=O)OC[C@H](CO)OC(C)=O | 6290 and 5950 |
| CCCCC/C=C\C/C=C\CCCCCCCC(=O)O | 6400 and 5840 |
| COC(=O)C1=C(C)NC(C)=C(C(=O)OC2CCCN(Cc3ccccc3)C2)C1c1cccc([N+](=O)[O-])c1 (stereo not given) | 2160 and 6660 |
| CCCCCCCCCCCCC/C=C/[C@@H](O)[C@H](CO)NC(=O)CCCCCCC | 5940 and 5480 |
| CCCCC[C@H](O)/C=C/[C@H]1C=CC(=O)[C@@H]1CCCCCCC(=O)O | 6560 and 5390 |
| CCCCCC#CCC#CCC#CCC#CCCCC(=O)O | 5670 and 5820 |
| CO[C@H]1C[C@@H]2CC[C@@H](C)[C@@](O)(O2)C(=O)C(=O)N2CCCC[C@H]2C(=O)O[C@H]([C@H](C)C[C@@H]2CC[C@@H](O)[C@H](OC)C2)CC(=O)[C@H](C)/C=C(\C)[C@@H](O)[C@@H](OC)C(=O)[C@H](C)C[C@H](C)/C=C/C=C/C=C/1C | 3790 and 7430 |
| CCCCCCCC/C=C\C/C=C\C/C=C\CCCC(=O)O | 6220 and 5670 |
| CC(=O)N[C@@H](CSC/C=C(\C)CC/C=C(\C)CCC=C(C)C)C(=O)O | 6380 and 5570 |
| CC/C=C\C/C=C\C/C=C\C/C=C\C/C=C\CCCCCC(=O)O | 5170 and 6110 |
| CC(=O)N[C@@H](CSC/C=C(\C)CC/C=C(\C)CC/C=C(\C)CCC=C(C)C)C(=O)O | 6470 and 5860 |
| CCCCCCCCC#CCC#CCC#CCCCC(=O)O | 6300 and 5430 |
| CCCCC[C@H](O)/C=C/[C@H]1C(=O)C[C@H](O)[C@@H]1C/C=C\CCCC(=O)O | 6440 and 5870 |
| CC(C)NC[C@H](O)c1ccc(O)c(O)c1 | 8130 and 10100 and 10000 |
| CCCCC[C@H](O)/C=C/[C@H]1C=CC(=O)[C@@H]1C/C=C\CCCC(=O)O | 5880 and 5820 |
| CCCCC/C=C\C/C=C\C/C=C\C/C=C\CCCCCC(=O)O | 5980 and 5950 |
| CCCCC[C@H](O)/C=C/[C@H]1C(=O)C=C[C@@H]1C/C=C\CCCC(=O)O | 6540 and 6550 |
